# Hit rate of the full screen: of about 410,000 compounds, about 2,400 (0.59%) were called active. No stated cut-off is given here; in the data, active means max activation above about 30%; inactive means the rest. What follows is part of a selection rich in actives, with near analogues and random picks from the rest.
# Target: D(3) dopamine receptor (Homo sapiens) (UniProt P35462)
# Assay: qHTS of D3 Dopamine Receptor Agonist: qHTS; further: 0% is about no effect
# Settings: D3R DiscoveRx beta-arrestin cells, luminescence, 90 min; stronger effect = higher value
# Method in brief: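 Agonist mode: compounds and dopamine controls were applied to plated cells for 90 min at 37 degrees C after an overnight attachment at 1500 cells/well. Luminescent read-out followed 30 - 60 minutes at room temperature with DiscoveRx detection reagent.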
# D(3) dopamine receptor (Homo sapiens), sequence (P35462 whole entry, looked up): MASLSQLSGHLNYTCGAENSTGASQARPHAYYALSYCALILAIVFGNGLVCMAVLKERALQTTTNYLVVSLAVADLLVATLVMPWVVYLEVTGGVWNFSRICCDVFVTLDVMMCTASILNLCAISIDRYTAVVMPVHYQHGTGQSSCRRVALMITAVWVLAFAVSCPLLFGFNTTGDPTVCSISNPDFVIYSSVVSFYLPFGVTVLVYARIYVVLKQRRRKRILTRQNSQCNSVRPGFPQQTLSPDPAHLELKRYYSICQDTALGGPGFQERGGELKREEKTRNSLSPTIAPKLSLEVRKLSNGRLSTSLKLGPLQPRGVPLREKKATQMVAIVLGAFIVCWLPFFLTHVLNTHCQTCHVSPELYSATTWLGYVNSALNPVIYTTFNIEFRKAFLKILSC
row,Compound,max activation
1,O=C(c1ccc(Br)o1)N1CCN(CCOc2ccccc2)CC1,54.7% (active)
2,Cc1ccc(OCCSc2nc(C)c(Cc3ccccc3)c(=O)[nH]2)cc1,4.35% (inactive)
3,Cc1cccc(N2CCN(S(=O)(=O)c3ccc4[nH]c5c(c4c3)CCCCC5)CC2)c1C,-5.55% (inactive)
4,CC(C)CCNC(=O)c1cccnc1Sc1ccccc1,-0.291% (inactive)
5,COc1cc(-c2c(-c3ccc4c(c3)OCO4)noc2C)ccc1F,-40.8% (inactive)
6,O=C(CCCCn1c(=O)c2ccccc2n(CC(=O)Nc2cccc(C(F)(F)F)c2)c1=O)NCc1ccc2c(c1)OCO2,6.91% (inactive)
7,Oc1ccccc1-c1nc2ccc(Cl)cn2c1Nc1ccc2c(c1)OCCO2,-2.82% (inactive)
8,O=C(CCC1N=C2c3ccccc3N=C(SCc3ccccc3F)N2C1=O)NCCc1ccccc1 (centres undefined),5.62% (inactive)
9,Cc1noc(C)c1C(=O)Nc1ccccn1,31.1% (active)
10,COC(=O)c1ccc2nc(-c3ccc(C)cc3)c(Cc3ccc(OC)cc3C)n2c1,-2.45% (inactive)
11,Oc1ccccc1N1CCN(c2ncnc3sc(-c4ccccc4)cc23)CC1,31.1% (active)
12,COc1cc2c(cc1CNC[C@H]1O[C@@H](n3cnc(C(N)=O)n3)[C@H](O)[C@@H]1O)OCO2,4.9% (inactive)
13,Fc1ccc2[nH]c3c(N4CCSCC4)ncnc3c2c1,42.3% (active)
14,Cc1nn(-c2ccc(N3CCCCC3)nn2)c(C)c1CCC(=O)NCc1ccccc1F,13.4% (inactive)
15,CCc1ccc(CNCc2c(C(=O)O)n(Cc3ccc(F)cc3Cl)c3cc(OC)ccc23)cc1,-22.5% (inactive)
16,COc1ccc(-c2nc3n(c2Br)CCC3)cc1,8% (inactive)
17,Cc1c(CC(=O)N2CCN(C(=O)C3COc4ccccc4O3)CC2)c(=O)oc2c(O)c(O)ccc12 (centres undefined),40.6% (active)
18,CC(=O)OC[C@H]1O[C@@H](O[C@H]2[C@H](O)[C@@H](OC(=O)c3ccccc3C(=O)O)[C@H](O)O[C@@H]2COC(C)=O)[C@H](O)[C@@H](OC(=O)c2ccccc2C(=O)O)[C@@H]1O,2.74% (inactive)
19,COc1ccc(N2CC(C(=O)NCCN3C(=O)S/C(=C\c4cccnc4)C3=O)CC2=O)c(OC)c1 (centres undefined),2.93% (inactive)
20,CCOC(=O)Cc1cccc(-c2cc(CCCCCCc3ccc(O[C@H]4O[C@H](COC(C)=O)[C@@H](OC(C)=O)[C@H](OC(C)=O)[C@@H]4OC(C)=O)c(-c4cccc(CC(=O)OCC)c4)c3)ccc2O[C@H]2O[C@H](COC(C)=O)[C@@H](OC(C)=O)[C@H](OC(C)=O)[C@@H]2OC(C)=O)c1,-9.52% (inactive)
21,COC(=O)c1cc(NC(=O)CCc2c(C)nc3c4c(C)cc(C)nc4nn3c2C)cc(C(=O)OC)c1,-21.8% (inactive)
22,O=C(CCSCc1ccccc1F)N1CCN(c2ccc(Cl)cc2)CC1,57.2% (active)
23,CO[C@]1(NC(=O)CSC(F)F)C(=O)N2C(C(=O)O)=C(CSc3nnnn3CCO)CO[C@H]21,4.38% (inactive)

row,Compound,max activation
1,Cc1oc2ncnc(N3CCCCC3)c2c1C(=O)N1CCN(c2cccc(Cl)c2)CC1,-5.06% (inactive)
2,O=C(O)CCCCC(=O)O,2.29% (inactive)
3,CC(C)(C)C1C/C(=C/c2ccco2)C(=O)/C(=C/c2ccco2)C1 (centres undefined),-7.15% (inactive)
4,COc1ccccc1C(=O)NC(CCSC)C(=O)N1CCN(C/C=C/c2ccccc2)CC1 (centres undefined),-0.587% (inactive)
5,COc1cccc(CNC(=O)C2CCC(CNS(=O)(=O)c3cccs3)CC2)c1 (centres undefined),2.62% (inactive)
6,O=C(NCCN1C(=O)S/C(=C\c2cccnc2)C1=O)c1ccc(S(=O)(=O)N2CCCC2)cc1,31.1% (active)
7,CN[C@@H]1[C@H](O[C@H]2[C@H](O[C@H]3[C@H](O)[C@@H](O)[C@H](N=C(N)N)[C@@H](O)[C@@H]3N=C(N)N)O[C@@H](C)[C@]2(O)CO)O[C@@H](CO)[C@H](O)[C@H]1O,4.88% (inactive)
8,COc1ccc(CCn2ccc(O)c(Cc3ccc(Cl)cc3Cl)c2=O)cc1OC,-10.8% (inactive)
9,Cc1ccccc1Nc1nc(N)nc(COC(=O)CCC(=O)c2ccc(F)cc2)n1,2.22% (inactive)
10,CCOC(=O)c1cc(-c2sc(NC(=O)c3ccccc3)nc2C)n(Cc2ccccc2)n1,8.04% (inactive)
11,Cc1oc2ccc(O)c(CN3CCCCC3)c2c1C(=O)Nc1cccc(C(F)(F)F)c1,0.725% (inactive)
12,CC(=O)Nc1ccc(NC(=O)C2CCCN(S(=O)(=O)c3ccc4c(c3)CCCC(=O)N4)C2)cc1 (centres undefined),6.84% (inactive)
13,COC(=O)c1ccc(NC(=O)CCc2c(C)nc3c(c(C)nn3-c3ccc(C)cc3)c2C)cc1,4.91% (inactive)
14,CCOc1ccc(S(=O)(=O)c2cn(Cc3ccccc3)c3ccc(OCC)cc3c2=O)cc1,6.37% (inactive)
15,Fc1ccc2[nH]c3c(N4CCN(Cc5ccc6c(c5)OCO6)CC4)ncnc3c2c1,9.79% (inactive)
16,NC(=O)c1ncn([C@@H]2O[C@H](CNCc3cnc(N4CCOCC4)s3)[C@@H](O)[C@H]2O)n1,0% (inactive)
17,CCOC(=O)c1ccc(NC(=O)c2nc[nH]c2C(=O)NCc2ccccc2)cc1,56.5% (active)
18,CCN(CCCNC(=O)c1c(C)oc2ncn(CC(C)C)c(=O)c12)Cc1ccccc1,-16.4% (inactive)
19,Cc1cccc2c(=O)cc(CSc3ccccc3NC(=O)C(C)C)[nH]c12,3.87% (inactive)
20,Cc1cccc2nc(CSc3nc4[nH]ncc4c(=O)n3-c3cccc(Cl)c3)cc(=O)n12,32.7% (active)
21,O=C(CSc1nnc(Cn2cnc3ccccc32)o1)c1ccccc1,2.49% (inactive)
22,CC1CCCCN1CC(=O)N1CCCc2c1c(=O)oc1ccc(OCc3ccccc3)cc21 (centres undefined),-16.2% (inactive)
23,COc1ccc(/C=C/C(=O)c2cc(Br)ccc(=O)c2O)cc1,-1.59% (inactive)

row,Compound,max activation
1,COc1ccc(-c2cc(-c3nc(-c4cc(OC)c(OC)c(OC)c4)no3)[nH]n2)c(OC)c1,5.61% (inactive)
2,Cc1ccc(N(CC(=O)NCc2ccc(Cl)cc2)S(=O)(=O)N(C)C)cc1,1.16% (inactive)
3,N#Cc1ccc(-c2ccc(Cl)cc2)nc1Oc1ccc(F)cc1,34.7% (active)
4,COc1ccc(-c2nc3sc(CCNS(=O)(=O)c4ccc(F)c(C)c4)c(C)n3n2)cc1,6.72% (inactive)
5,COc1ccc(CNC(=O)C(C)NCc2ccccc2Cl)cc1 (centres undefined),-7.27% (inactive)
6,Cc1ccc(NC(=O)c2nc(S(=O)(=O)Cc3cccc(C)c3)ncc2Cl)cc1,-23.7% (inactive)
7,Cc1cccc(N2CCN(C(=O)CCn3c(=O)c4cccn4c4cccnc43)CC2C)c1 (centres undefined),14.9% (inactive)
8,CCOC(=O)c1cnc(SCc2nc(N)nc(Nc3ccc(OC)cc3)n2)nc1N,2.44% (inactive)
9,COc1ccc(-n2cnnc2SCC(=O)Nc2cccc(S(N)(=O)=O)c2)cc1,0.641% (inactive)
10,CSCCC(NS(=O)(=O)c1ccc(C)cc1)C(=O)N1CCCC1 (centres undefined),-0.577% (inactive)
11,Cc1ccc(S(=O)(=O)c2nnn3c2nc(N2CCN(c4ccccc4F)CC2)c2cc(Cl)ccc23)cc1C,4.43% (inactive)
12,Cc1ccc(NS(=O)(=O)c2ccc3c(c2)CC(=O)N3)cc1Cl,-10.2% (inactive)
13,Cc1noc(C)c1C(=O)NC(C)c1ccc2c(c1)OCO2 (centres undefined),17.7% (inactive)
14,Cc1noc(C)c1C(=O)NCCc1ccc(S(N)(=O)=O)cc1,4.23% (inactive)
15,O=C1NS(=O)(=O)c2ccccc21,0.55% (inactive)
16,Cc1noc(C)c1S(=O)(=O)N1CCCC(C(=O)Nc2nccs2)C1 (centres undefined),2.46% (inactive)
17,COc1ccc(-c2cn3c(n2)sc2cc(C(=O)Nc4ccc(F)cc4)ccc23)cc1,13.3% (inactive)
18,Cc1onc(-c2ccc(F)cc2F)c1C(=O)Nc1cccc(C(F)(F)F)c1,-14.1% (inactive)
19,C[C@H](NC(=O)c1nc[nH]c1C(=O)NCC(=O)OC(C)(C)C)c1ccccc1,-13.3% (inactive)
20,COc1ccc(-n2c(=O)c3ccccc3n(Cc3ccccc3Cl)c2=O)cc1,4.01% (inactive)
21,Cc1ccc(C(=O)OCC(=O)NC2CCCCCCC2)cc1C,1.29% (inactive)
22,CCOc1ccc(-c2cc3c(=O)n(CC(=O)NCc4ccc(OC)cc4)ccn3n2)cc1,-2.91% (inactive)
23,O=C(CC[C@H]1O[C@@H](n2ccc(=O)[nH]c2=O)[C@H](O)[C@@H]1O)N[C@H](Cc1ccccc1)C(=O)NCc1ccco1,13.5% (inactive)

row,Compound,max activation
1,COc1cc(C(=O)N2CCN(C/C=C/c3ccccc3)CC2)cc(OC)c1C,49.9% (active)
2,COC(=O)c1c(NC(=O)c2cc(=O)c3c(C)cc(C)cc3o2)sc2c1CCCC2,4.95% (inactive)
3,CO/N=C(\C(=O)N[C@@H]1C(=O)N2C(C(=O)O)=C(C[N+]3(C)CCCC3)CS[C@H]12)c1csc(N)n1,2.02% (inactive)
4,COc1ccc2cc(C3=CC(=O)C[C@H](c4ccc5c(c4)OCO5)C3)ccc2c1,38.7% (active)
5,O=C(NC1CCCCC1)c1ccc2c(c1)N(Cc1ccc(Cl)cc1)C(=O)c1ccccc1S2=O (centres undefined),3.22% (inactive)
6,O=C(/C=C/c1cccc(F)c1)NC1CC1,7.01% (inactive)
7,CCOC(=O)c1ccc(NC(=O)CCS(=O)(=O)c2ccc(C)cc2)cc1,4.32% (inactive)
8,COc1ccc(C(=O)NC(=S)Nc2ccccc2N2CCN(S(C)(=O)=O)CC2)cc1OC,34.6% (active)
9,COc1ccc(CCNc2ncnc3c2cnn3-c2ccc(C)cc2)cc1,11.8% (inactive)
10,Cc1cc(/C=C2/SC(=O)N(CC(=O)OC(C)C)C2=O)c(C)n1C,30.2% (active)
11,CCOc1ccc(/C=C/C(=O)OCC(=O)c2ccccc2OC)cc1OC,3.52% (inactive)
12,CCC(C)c1ccc(O)c(/C=N/O)c1 (centres undefined),-1.03% (inactive)
13,COC(=O)c1ccc(NC(=O)c2cc(S(=O)(=O)N3CCC(C)CC3)cn2C)cc1,-4.24% (inactive)
14,CCc1ccc(C(=O)NC(=S)Nc2ccccc2N2CCOCC2)cc1,-1.31% (inactive)
15,NC(=O)c1ncn([C@@H]2O[C@H](CN=C3NS(=O)(=O)c4ccccc43)[C@@H](O)[C@H]2O)n1,40.4% (active)
16,O=C(c1ccco1)N1CCN(C(=O)c2ccc(COc3ccc(F)cc3)o2)CC1,1.73% (inactive)
17,CN(Cc1ccccc1)C(=O)c1cc2c(=O)n(C)c3ccccc3c2s1,-16.8% (inactive)
18,O=C(OCc1ccccc1)c1ccc(O)cc1,3.77% (inactive)
19,CCCCN(CC)CCCNC(=O)c1nn(C)c2c1CS(=O)(=O)c1ccccc1-2,31.8% (active)
20,CCN1C(=NCCc2cccnc2)N[C@@H](c2ccccc2)C(C(=O)OC)=C1C,-55.8% (inactive)
